High-throughput results as filed in PubChem BioAssay.
Insulin prom inh = TRM-6 insulin promoter activity inhibition. TRM-6 cells (human fetal islet line), insulin promoter-eGFP reporter, imaging; reporter expression induced with tamoxifen. 0.9% of 130,000 active. inhibition, % at 2 µM. AID 1273;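 active means inhibition above the mean plus 3 SD, with well images judged a real hit on visual review, cut at about 60% in these data, passing the limit was not always enough; inconclusive means inhibition over the cutoff but images rejected on review; inactive means inhibition not above the cutoff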
L major viab = inhibitors of Leishmania major promastigote growth | 9% of 200,000 active | inhibition, % at 10 µM | Leishmania major promastigotes, resazurin fluorescence viability; in the data active means inhibition above about 50%;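 further: promastigotes grown with compound for 44 hours at 28 °C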
Insulin prom up = MIN6 insulin promoter up-regulation; 0.3% of 190,000 active; MIN6 insulin promoter-GFP reporter, high-content imaging; stronger effect = higher value; z-score at 5 µM;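 active means z-score above 3 at 5 µM with at least 500 cells counted in the well; inconclusive means wells under 500 cells, flagged as cytotoxic or low count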
WT yeast gro inh = growth inhibition of WT yeast, mitochondrial fusion screen; mitochondrial fusion phenotypic screen, WT strain; inhibition, % at 10 µM; 2.1% of 190,000 active; AID 1362; in the data active means inhibition above about 58%; tested in S. cerevisiae
ROMK primary = human ROMK K+ channel modulation, primary screen; P48048; Tet-inducible ROMK, thallium flux fluorescence; actives lie on both sides; B-score at 10 µM; 2% of 130,000 active; AID 1918;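 active means signal ratio slope over the read window, or its plate-corrected B-score, at least 3 SD from the plate mean, either direction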;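 further: B-score of the F/F0 ratio slope over 7 to 12 s after thallium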
Target sequence (P48048 whole entry, looked up): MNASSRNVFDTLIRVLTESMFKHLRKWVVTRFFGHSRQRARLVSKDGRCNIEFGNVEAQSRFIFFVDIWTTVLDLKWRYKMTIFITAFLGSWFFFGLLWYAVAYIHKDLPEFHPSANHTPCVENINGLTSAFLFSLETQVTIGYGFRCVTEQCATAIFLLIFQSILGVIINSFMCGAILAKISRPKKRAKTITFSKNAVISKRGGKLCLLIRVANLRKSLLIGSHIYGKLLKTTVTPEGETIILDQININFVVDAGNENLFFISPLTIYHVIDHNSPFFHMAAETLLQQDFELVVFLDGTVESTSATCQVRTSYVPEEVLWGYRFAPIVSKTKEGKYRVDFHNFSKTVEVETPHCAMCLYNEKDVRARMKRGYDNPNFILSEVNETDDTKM
KCC2 mod = modulators of human KCC2 chloride dependent transport; Q9H2X9; KCC2 cells, thallium flux FluoZin-2 fluorescence; B-score of Tl+ flux slope (higher = more flux/activation; lower = inhibition) at 10 µM; 2.2% of 190,000 active;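 active means thallium flux slope and its plate-corrected score both differing from the plate sample mean at a set confidence after two filtering rounds, in either direction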;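 further: slope of fluorescence scaled to starting intensity during 10 to 20 s after thallium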
* marks the source's active call; other numbers are inactive results; i = inactive; ? = inconclusive; . = not tested or not shown. The list is not random: actives were taken first. Their share in the collection is about 12%.

SMILES	Insulin prom inh	L major viab	Insulin prom up	WT yeast gro inh	ROMK primary	KCC2 mod
N#CC1=C(c2ccc(-c3ccccc3)cc2)COC1=O	-13	-9	-0.04	-3	0.096	-0.051
OC1CCN(c2c3c(nc4cc(-c5ccc(Cl)cc5)nn24)CCC3)CC1	33	-3	-0.99	-3	-0.24	-0.71
N#C/C(=C/c1ccc(-c2cc(C(=O)O)cc(C(=O)O)c2)o1)c1nc2ccccc2s1	6	4	3*	14	-2.5	0.16
Cc1cc(OCC(O)CN2C(C)CCCC2C)ccc1C(C)C (stereo not given)	.	97*	0.95	15	-0.52	0.59
CC(C)(C)NC(=O)/C=C/c1cccc(C(F)(F)F)c1	60*	-7	0.78	-10	0.63	-0.43
OCCN1CCN(CC(O)COc2ccc(Cl)cc2)CC1 (stereo not given)	3	74*	-0.77	-11	-0.034	0.31
O=C(Nc1ccccc1)c1ccc(N2CCN(c3ccccc3)CC2)c(S(=O)(=O)N2CCOCC2)c1	42	89*	.	20	-0.62	-0.85
O=C(c1ccc(CS(=O)(=O)c2c(Cl)cccc2Cl)o1)N1CCCC1	.	1	0.68	-1	.	-3.3
COc1ccccc1/C=C/C(=O)NC(=S)N(C)C1CCCCC1	5	0	.	22	.	9.8*
Clc1ccc(CN2CCC(Cc3ccccc3)CC2)cc1	.	90*	1.6	32	.	-0.24
COC(=O)c1nnn(CC(=O)NC(=O)Nc2ccccc2F)c1C(=O)OC	62	-4	0.65	-10	2	1.3
O=C(CSc1nn(-c2ccc(F)cc2)c(=S)s1)NCC1CCCO1 (stereo not given)	.	6	-1.2	10	3	-0.46
Cc1ccc(-c2cc(C(=O)NCc3ccc4c(c3)OCO4)[nH]n2)c(O)c1C	.	54*	-1.5	2	.	5.5
COc1ccccc1Nc1nc2ccc(C)cc2cc1C#N	13	-7	.	3	.	0.7
Cc1nn2c(NCCN(C)C)c3c(nc2c1-c1ccccc1)CCCC3	.	.	-0.66	.	0.03	-0.22
CCCN1C(=O)/C(=C/c2c(NCCCOCC)nc3c(C)cccn3c2=O)SC1=S	-27	-4	5.7*	10	-2	.
COc1ccc(CCNC(=O)CSc2ccc(-c3ccccc3)nn2)cc1	.	-1	-0.13	-6	.	-0.91
O=S(=O)(c1ccccc1)N1CCN(C2CCN(Cc3ccccc3)CC2)CC1	.	96*	-0.44	8	-0.13	1.1
C=CCN1CC(c2nc3ccccc3n2Cc2cccc3ccccc23)CC1=O (stereo not given)	61	87*	.	-6	.	0.096
COCCNCCCCSc1ccc(Cl)cc1	.	92*	-0.23	8	-1.3	-0.07
O=C(CN1C(=O)c2ccccc2C1=O)N1CCN(C2c3ccccc3-c3ccccc32)CC1	-14	27	0.43	32	.	-0.39
CCc1cc2cccc(C)c2nc1SCC(=O)c1ccc(NC(C)=O)cc1	18	-2	-0.05	1	.	.
CCN=c1scc(-c2ccccc2)n1/N=C/c1ccccn1	.	-5	0.28	43	.	-3.8*
CCCN1CCCc2cc(CN)ccc21	.	100*	?	27	.	-0.14
Cc1ccccc1-n1ncc2c(SCC(=O)NCc3cccs3)ncnc21	42	6	3.6*	22	.	-0.85
SMILES	Insulin prom inh	L major viab	Insulin prom up	WT yeast gro inh	ROMK primary	KCC2 mod
COc1cc(C(=O)OCCN2CCOCC2)ccc1O	.	56*	.	-6	.	1.1
CC1(C)CC(=O)C2=C(C1)OC(N)=C(C#N)C21C(=O)N(Cc2ccccc2Cl)c2ccccc21 (stereo not given)	-33	59*	-0.19	8	-2.9	-1.9
O=C(c1cc([N+](=O)[O-])ccc1N1CCCC1)N1CCCC1	-14	-7	3.1*	-3	1.4	0.0071
Cc1c(NC(=S)NC(NC(=O)CC(C)C)C(Cl)(Cl)Cl)c(=O)n(-c2ccccc2)n1C (stereo not given)	.	-6	-0.17	-4	.	0.045
O=C(CCc1ccccc1)Nc1ncc2c(n1)CCCC2=O	.	1	0.16	60*	.	0.15
COc1ccc(-c2cc(-c3nnc(COC(=O)c4ccc(O)cc4)o3)c3ccccc3n2)cc1OC	-5	59*	-1.8	8	0.19	-0.041
O=[N+]([O-])c1ccc(NCCCN2CCOCC2)c([N+](=O)[O-])c1	.	84*	-0.2	-28	0.0038	-0.046
O=C(Nc1nnc(SCC(=O)N2CCCCC2)s1)C1CCCCC1	73*	-6	.	-12	.	.
O=C(N/N=C/C=C/c1ccccc1)C1CC1c1ccccc1 (stereo not given)	-39	1	.	64*	-0.47	.
COCCNC(=O)c1cccc(Nc2nc(-c3ccccc3)c3cc(Cl)ccc3n2)c1	.	10	-1.1	61*	.	-0.46
CC(=O)NC1C(=O)N=C(SC(C)C(=O)Nc2cccc(Cl)c2)NC1=O (stereo not given)	.	63*	-0.4	-8	-0.44	1.8
CCCNC1=C(C)C(=O)CC1	.	-3	-0.01	-5	-0.27	.
FC(F)(F)c1cc(N2CCN(Cc3ccccc3)CC2)c2ccccc2n1	.	.	1.8	.	-1.7	-1.6
O=C(c1ccccc1)C(CCC(CN1CCOCC1)C(=O)c1ccccc1)CN1CCOCC1 (stereo not given)	-4	100*	0.54	49	-1.7	-0.47
Cn1c(C(=O)NCCN2CCOCC2)cc2sccc21	.	6	-0.04	-4	0.7	.
Cc1csc(SCC(=O)Nc2cc(S(=O)(=O)N3CCCC3)ccc2Cl)n1	0	4	-1.5	-7	.	0.73
O=C(NCCc1ccccc1)C1CCN(Cc2ccccc2F)CC1	.	71*	0.02	-53	.	-1.8
CC(C)Cc1ccc(/C=C/C(=O)N2CCOCC2)cc1	3	4	-0.42	15	-0.23	-1.1
CC(=O)N1CC(=O)N=C1SCC(=O)Nc1nc(C)c(-c2ccccc2)s1	.	96*	0.22	1	-1.1	0.052
C1CN(CC23CC4CC(CC(C4)C2)C3)CCO1	-249	81*	1.1	2	.	-0.0058
CCn1c(-c2ccc(F)cc2)n[nH]c1=S	30	-8	-0.15	12	.	1.2
Cc1cc(Nc2ccc(Cl)cc2)n2nnnc2n1	6	6	0.01	10	.	0.088
CS(=O)(=O)c1ccc(Cl)c(NC(=O)COC(=O)c2c(Cl)cccc2Cl)c1	.	18	-0.43	7	-0.23	0.49
O=C(NCCCN1CCOCC1)c1sc2ccccc2c1Cl	.	80*	-0.34	3	-0.017	0.041
C=CCOc1ccc(C2/C(=C(\O)c3ccc(F)cc3)C(=O)C(=O)N2CCCN(C)C)cc1 (stereo not given)	.	-10	0.45	5	0.34	1.4
O=C(Nc1nc2c(s1)CCCC2)c1cccnc1	19	-6	1.5	15	0.58	-0.2
O=C(/C=C/c1ccccc1)NC(=S)NNC(=O)c1ccco1	32	41	0.34	-17	-0.26	6.4*
